Records with an inconclusive call do not appear. Calls of active or inactive are those of the source. Unless noted, the call rests on the fitted dose curve; in most records, active means well fitted curve in the direction sought with a large enough effect in the repeat runs; inconclusive means weak or mixed curves; inactive means flat fitted curve, though single readings scatter.
How the values were obtained:
[1] = qHTS assay to test for compound auto fluorescence at 460 nm (blue) in HEK293 cell free culture (AID 720681); conditions: cell-free medium, autofluorescence 405/460 nm (blue); series mostly up to 91.3 µM
Procedure, shortened: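 Compounds were added to cell-free DMEM with 10% FBS and fluorescence read directly. The blue channel used 405 nm excitation and 460 nm emission, with triamterene as the reference fluorophore.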

[2] = qHTS assay to test for compound auto fluorescence at 535 nm (green) in HEK293 cell free culture (AID 720682); conditions: cell-free medium, green autofluorescence 485/535 nm; series mostly up to 91.3 µM
Procedure, shortened: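 Measurement is a direct plate read of green fluorescence (485 nm in, 535 nm out) after compound addition to serum-supplemented DMEM lacking cells, with fluorescein used to express intensities.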

[3] = qHTS assay to test for compound auto fluorescence at 590 nm (red) in HEK293 cell free culture (AID 720683); conditions: cell-free medium autofluorescence, Ex540/Em590 red; series mostly up to 91.3 µM
Procedure, shortened: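 Cell-free wells of DMEM with 10% FBS received compound, and intrinsic fluorescence was read at excitation/emission 540/590 nm. Values expressed as equivalence to Rose Bengal sodium.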

[4] = qHTS assay to test for compound auto fluorescence at 590 nm (red) in HepG2 cell free culture (AID 720684); conditions: cell-free medium autofluorescence, red 540/590 nm; series mostly up to 91.3 µM
Procedure, shortened: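 Rose Bengal sodium served as the reference for red signal. Test compounds were dispensed into serum-containing MEM (10% FBS) without cells, and plates were read at 540/590 nm.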

[5] = qHTS assay to test for compound auto fluorescence at 460 nm (blue) in HepG2 cell free culture (AID 720685); conditions: Cell-free culture medium, blue autofluorescence 405/460 nm; series mostly up to 91.3 µM
Procedure, shortened: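 Cell-free plates of MEM plus 10% FBS received 23 nL compound or DMSO vehicle; blue-channel (405/460 nm) intensity scored against triamterene as reference fluorophore.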

[6] = qHTS assay to test for compound auto fluorescence at 535 nm (green) in HepG2 cell free culture (AID 720686); conditions: Cell-free medium, green autofluorescence 485/535 nm; series mostly up to 91.3 µM
[7] = qHTS assay to test for compound auto fluorescence at 460 nm (blue) in HepG2 cells (AID 720687); conditions: autofluorescence 405/460 nm, 1 h; series mostly up to 91.3 µM
Procedure, shortened: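 HepG2 cells in MEM with 10% FBS, attached overnight at 37 C, were exposed to compound or DMSO for 1 hr at 37 C, 5% CO2. Blue fluorescence was read at 405/460 nm, with triamterene as reference fluorophore.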

[8] = target: Glucocorticoid receptor (Homo sapiens) (UniProt P04150); assay: qHTS assay to identify small molecule agonists of the glucocorticoid receptor (GR) signaling pathway (AID 720691; active means well fitted activation curve with a large enough effect in the signal ratio in the repeat runs, not every such curve was filed as active; the % refers to the signal ratio); conditions: GR-bla HeLa, beta-lactamase reporter ratio, 18 h; series mostly up to 62.4 µM
Procedure, shortened: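 Steps: seed GR-bla HeLa cells, incubate 4 h at 37 C/5% CO2; pin-transfer DMSO-dissolved compounds; incubate 18 h at 37 C; add LiveBLAzer B/G FRET substrate; after 2 h at room temperature, measure fluorescence.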

[9] = target: Glucocorticoid receptor (Homo sapiens) (UniProt P04150); assay: qHTS assay to identify small molecule antagonists of the glucocorticoid receptor (GR) signaling pathway (AID 720692; active means well fitted inhibition curve with a large enough effect in the signal ratio in the repeat runs, not every such curve was filed as active; the % refers to the signal ratio); conditions: GR-bla HeLa, beta-lactamase FRET ratio, dexamethasone-stimulated, 18 h; series mostly up to 58.5 µM
Procedure, shortened: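 Antagonism was scored as loss of dexamethasone-driven (5 nM final) reporter signal in HeLa cells bearing a glucocorticoid response element–beta-lactamase construct, after 18 h compound exposure at 37 C and 2 h FRET substrate loading.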

Measured: Potency

Chain of Glucocorticoid receptor (Homo sapiens) (P04150 whole entry, looked up): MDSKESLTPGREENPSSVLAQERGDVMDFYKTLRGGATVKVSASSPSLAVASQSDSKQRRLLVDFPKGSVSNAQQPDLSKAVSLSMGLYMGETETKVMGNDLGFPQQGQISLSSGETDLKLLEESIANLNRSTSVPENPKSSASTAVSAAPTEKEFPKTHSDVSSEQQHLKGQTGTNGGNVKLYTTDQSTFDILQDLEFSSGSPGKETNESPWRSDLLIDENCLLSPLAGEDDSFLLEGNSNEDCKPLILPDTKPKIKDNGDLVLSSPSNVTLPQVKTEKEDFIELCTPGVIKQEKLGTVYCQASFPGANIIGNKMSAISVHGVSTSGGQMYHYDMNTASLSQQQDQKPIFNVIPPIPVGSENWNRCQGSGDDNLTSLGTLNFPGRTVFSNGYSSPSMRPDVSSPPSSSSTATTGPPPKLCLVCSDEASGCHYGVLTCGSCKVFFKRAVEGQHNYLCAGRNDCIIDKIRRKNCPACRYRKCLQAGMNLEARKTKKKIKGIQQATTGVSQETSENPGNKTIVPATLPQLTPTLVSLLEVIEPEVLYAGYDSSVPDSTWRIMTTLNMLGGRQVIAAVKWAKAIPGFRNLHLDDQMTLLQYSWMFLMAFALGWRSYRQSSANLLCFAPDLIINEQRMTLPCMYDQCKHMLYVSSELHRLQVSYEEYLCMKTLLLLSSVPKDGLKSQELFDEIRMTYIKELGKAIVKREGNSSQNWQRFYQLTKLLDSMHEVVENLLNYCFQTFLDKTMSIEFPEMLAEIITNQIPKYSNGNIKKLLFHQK

CCCC(CC)c1ccccc1 (stereo not drawn)
inactive: all assays above

CCCSSCCC
inactive: all assays above

CCCC(=O)OC/C=C(\C)CCC=C(C)C
inactive: all assays above

CC(=O)CC(=O)OC(C)(C)C
not listed: [9]
inactive: all other assays above

O=C[O][Al]([O]C=O)[O]C=O
inactive: all assays above

CC(C)C1OCCN1CCOC(=O)NCCCCCCNC(=O)OCCN1CCOC1C(C)C (stereo not drawn)
inactive: all assays above

O=Cc1cc2ccccc2o1
inactive: all assays above

O=C(O)c1cc2ccccc2nc1C(=O)O
not listed: [4]
inactive: all other assays above

N#Cc1ccccc1O
inactive: all assays above

CCC(=O)CC
inactive: all assays above

C#CCN[C@@H]1CCc2ccccc21
not listed: [8] | [9]
inactive: all other assays above

CNCCS(=O)(=O)O
inactive: all assays above

CCC[C@@H]1C[C@@H](C(=O)N[C@@H]([C@H]2O[C@H](SC)[C@H](O)[C@@H](O)[C@H]2O)[C@@H](C)O)N(C)C1
not listed: [4]
inactive: all other assays above

CCC/C=C(\C=O)CC
not listed: [9]
inactive: all other assays above

Cc1ncc([N+](=O)[O-])n1CC(C)O (stereo not drawn)
not listed: [4]
inactive: all other assays above

Source: PubChem BioAssay (Tox21)
